Holding throughout (assay): NCI-60 one-dose screen, 48 h (100 = growth as untreated, 0 = no growth, -100 = all killed)
What all share (conditions): 10 µM

Assay [1] concerns DU-145 prostate.
For assay [2], the system named is K-562 leukemia.
In assay [3] the test system is MALME-3M melanoma.
The subject of assay [4] is MDA-MB-231 breast.
Assay [5] concerns RXF 393 renal.
Assay [6] relates to SF-268 CNS.
For assay [7], the system named is SF-295 CNS.
Assay [8] concerns SF-539 CNS.
The test system of assay [9] is UACC-257 melanoma.
Assay [10] has as its system M14 melanoma.

Compounds without any hit were thinned out: in the full panel of roughly 83,000, 20% have a hit.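 The test compound was applied at a single concentration to cells in 96-well plates for 48 hours, and percent growth was recorded.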 Unmarked numbers belong to inactive results. Active and inactive are the calls of the source. The calls were made as follows: active = growth percent below 10; inactive = the rest.

Take `COc1cccc(-c2nnc(COc3ccc(-c4nc5ccccc5[nH]4)cc3OC)o2)c1`: the growth in assay [1] was 98.9%; in [2], 55.5%; in [3], 89.9%; in [4], 91.7%; in assay [5], 104%; in assay [6], 103%. The growth in assay [7] was 101%; in assay [8] it was 104%; in assay [9], 109%; in [10], 103%.
`Cc1ccc(/C(CS(=O)(=O)c2ccc(C)cc2)=N\O)cc1`: the growth was 111% in assay [1]; 105% in assay [2]; 116% in [3]; 103% in assay [4]; 93.6% in assay [5]; 108% in [6]. For the same compound, the growth in [7] is 90.8%; in [8] it was 97.3%; in [9], 97%; in assay [10], 116%.
For `COc1ccc(/C(CS(=O)(=O)c2ccccc2)=N\O)cc1`, the growth in assay [1] is 119%; in [2], 103%; in [3], 106%; in [4], 113%; in [5], 92.1%; in [6], 115%. Besides, the growth is 88.5% in [7], 102% in assay [8], 95.8% in assay [9] and 109% in assay [10].
For `CCN1CCN(c2ccc(Nc3ncnc4c3nnn4CCc3cc(OC)cc(OC)c3)cc2)CC1`, the growth in assay [1] is 104%; in [2] it was 77.7%; in assay [3], 92.6%; in assay [4] it was 95.4%; in [5], 97.7%; in assay [6] it was 97.4%. Also, the growth is 90.2% in [7], 95.5% in [8], 84.8% in assay [9] and 98.6% in assay [10].
For the compound `c1ccc(OCCC[P+](c2ccccc2)(c2ccccc2)c2ccccc2)cc1`, the growth in [1] is 21.4%; in [2] it was 1.76% (active); in assay [3], 16.5%; in [4], 11.9%; in assay [5], 31.6%; in assay [6], 18%. The growth in assay [7] is -30.7% (active); in assay [8] it was 13.6%; in assay [9], -10.9% (active); in assay [10], 14.1%.
Take `COc1cc(-c2c(C#N)c(N)n3c(nc4ccccc43)c2C#N)cc(Br)c1OC`: the growth is 39.1% in assay [1]; 54.6% in assay [2]; 7.41% (active) in assay [3]; 12.6% in [4]; -9.32% (active) in assay [5]; 64% in assay [6]. The growth in assay [7] is 66%; in assay [8] it was 41.2%; in [9], 54%; in assay [10] it was 76%.
For `Nc1nc2c(ncn2C2OC3COP(=O)(O)OC4C(COP(=O)(O)OC2C3O)OC(n2cnc3c(N)ncnc32)C4O)c(=O)[nH]1` (stereo not given), the growth in [1] is 107%; in assay [2], 92.5%; in assay [3] it was 106%; in [4] it was 114%; in assay [5] it was 114%; in [6], 102%. In addition, the growth was 96.9% in [7], 0.807% (active) in assay [8], 112% in assay [9] and 106% in [10].
`CC(=O)/C(=C\c1ccc(Cl)cc1)c1ccccc1`: the growth in assay [1] is 0.722% (active); in assay [2] it was 8.97% (active); in assay [3] it was 73.1%; in assay [4], 19.4%; in assay [5], 25.7%; in [6] it was 23.9%. The growth in [7] was -6.11% (active); in assay [8] it was -1.66% (active); in [9] it was 72.2%; in assay [10], 1.53% (active).
Turning to `Cc1ccc([P+](Cc2ccccc2)(c2ccccc2)c2ccccc2)cc1`, the growth in assay [1] is 32.3%; in assay [2] it was 2.63% (active); in assay [3], -10.8% (active); in assay [4], 17.8%; in [5], 45.7%; in assay [6], 28.4%. The growth in assay [7] was -6.8% (active); in [8], 23%; in [9], -28.6% (active); in assay [10], 3.22% (active).
In the case of `O=C1CC[C@@H](C(=O)N[C@H]2CSSC[C@@H](C(=O)NCCc3ccccc3)NC(=O)[C@H](Cc3ccccc3)NC(=O)[C@@H]3CCCN3C(=O)[C@@H]3CCCN3C2=O)N1`, the growth was 110% in [1]; 90.6% in [2]; 110% in assay [3]; 90.1% in [4]; 103% in assay [5]; 106% in assay [6]. Besides, the growth is 98.8% in [7], 94.2% in assay [8], 99.1% in assay [9] and 97.8% in assay [10].
In the case of `COc1ccc(-c2nnc(COc3ccc(NC(=O)Nc4cccc(C(F)(F)F)c4)cc3F)o2)cc1`, the growth in assay [1] is 71.9%; in assay [2], 45.3%; in assay [3], 60.5%; in [4] it was 42.5%; in assay [5], 86.6%; in assay [6], 75.1%. In addition, the growth was 64.2% in assay [7], 57.6% in assay [8], 71.8% in [9] and 60.8% in assay [10].
Turning to `COc1cc(CSc2nc3ccc(Cl)cc3c(=O)n2Cc2ccccc2)cc(OC)c1OC`, the growth in [1] is 40.8%; in assay [2], 12.9%; in [3], 38.9%; in [4], 38.8%; in assay [5] it was 13.1%; in assay [6], 41%. The growth in assay [7] is 28.9%; in [8], 5.82% (active); in [9], 46.5%; in assay [10], 35.4%.
Take `COc1ccc(-c2cc(/C=C3\C(=O)Nc4cc(Cl)ccc43)[nH]n2)cc1`: the growth in assay [1] was 26.4%; in [2], 13.3%; in assay [3] it was 29.2%; in assay [4] it was 54.5%; in assay [5] it was 9.94% (active); in assay [6], 36.5%. Also, the growth was 1.51% (active) in assay [7], 4.51% (active) in assay [8], 62.2% in assay [9] and 35% in assay [10].
`CC(CNC(Cc1ccccc1)c1ccccc1)NC(Cc1ccccc1)c1ccccc1` (stereo not given): the growth was 21.4% in assay [1]; 8.06% (active) in assay [2]; 45% in assay [3]; 17.4% in assay [4]; 43.7% in assay [5]; 53.5% in assay [6]. Further, the growth in assay [7] was 61.2%; in [8] it was 52.7%; in [9], 76.9%; in assay [10] it was 30.4%.

Values taken from PubChem BioAssay (NCI).
